# Source: PubChem BioAssay (National Center for Advancing Translational Sciences (NCATS))
# HTT-AS promoter: Primary qHTS for Identification of Small Molecule Activators of Huntingtin-Antisense Promoter Activity. HEK293 HTT-AS promoter firefly luciferase reporter, 24 h; response scale: percent change from vehicle, -100% = no light. Potency, µM (titrated, usually from 57.5 µM), without a hit: top-dose activity change, positive = activation, most hits filed as activators. hit rate 0.24% among 48,000. AID 1508624, 2021; also: nearly all actives have a fitted effect of over 55% in size
#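 Firefly luciferase signal from promoter-reporter HEK293 cells was scaled between vehicle (0%) and zero RLU (-100%). Compounds were tested at final concentrations of up to 57.5 uM over 24 h at 37 degrees C. PTC124 at 50 uM final served as control inhibitor.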
# HTT prom inh: Primary qHTS for Identification of Small Molecule Inhibitors of Huntingtin Promoter Activity. Potency, µM (series often up to 57.5 µM), inactives show at the highest dose activity change, negative = inhibition, most hits filed as inhibitors. AID 1508623, 2021. hit rate 0.93% among 48,000. HEK293 HTT promoter firefly luciferase reporter, 24 h; also: nearly all actives have a fitted effect of over 50% in size
#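 Firefly luciferase signal from promoter-reporter HEK293 cells was scaled between vehicle (0%) and zero RLU (-100%). Compounds were tested at final concentrations of up to 57.5 uM over 24 h at 37 degrees C. PTC124 at 50 uM final served as control inhibitor.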
# NTMT1 inhibitor: Primary qHTS for Inhibitors of N-terminal methyltransferase 1 (NTMT1): MTaseGlo Assay; hit rate 2.5% among 59,000; Potency, µM (doses to about 114 µM), inactives show top-dose activity change, negative = inhibition, hits mostly inhibitors; N-terminal Xaa-Pro-Lys N-methyltransferase 1 (Homo sapiens), Q9BV86; NTMT1 MTase-Glo SAH luminescence, purified enzyme; AID 1645870, 2021;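 also: plate controls were DMSO vehicle for no effect and no enzyme for full effect; nearly all actives have a fitted effect of over 65% in size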
# Target sequence (Q9BV86 whole entry, looked up): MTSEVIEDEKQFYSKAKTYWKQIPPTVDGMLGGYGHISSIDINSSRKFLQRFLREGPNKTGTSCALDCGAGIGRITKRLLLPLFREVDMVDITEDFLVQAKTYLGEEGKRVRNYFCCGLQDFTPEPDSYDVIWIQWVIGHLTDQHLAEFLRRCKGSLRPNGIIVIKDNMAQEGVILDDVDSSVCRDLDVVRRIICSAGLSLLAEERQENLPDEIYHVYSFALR
# GALC G270D up: A Novel Cell-Based Assay to Identify Small Molecules for B -Galactocerebrosidase; hit rate 0.1% among 45,000; Potency, µM (highest dose often 57.5 µM), actives largely listed as activators; P54803; 145M-Twi-hGALC-G270D cells (Twitcher mouse brain line with human GALC G270D), HMU-beta-Gal fluorescence, 48 h; also: 0% is about no effect; nearly all actives have a fitted effect of over 65% in size
#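 Live 145M-Twi cells (Twitcher mouse brain-derived, GALC-null) stably expressing human GALC-G270D, with a wild-type GALC line, were compound-treated. Residual GALC activity was then read as fluorescence from 0.1 mM final HMU-β-gal at pH 5.2; higher signal means activation.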
# Starred values were filed as active, the others as inactive; i = inactive; ? = inconclusive; · = not tested or not shown; ! = repeats disagree; [ ] = another dose, or the depositor's remark. Sampled rows, rich in hits. Any-hit rate of the full collection: about 2.7%. Calls follow the shape of the dose curve; as a rule, active = well fitted curve in the direction sought with a large enough effect; inconclusive = small, poorly fitted or top-dose-only effect, or another doubt; inactive = no such curve, though single readings can be large; an effect the other way counts as inactive or inconclusive. Potency is read from the fitted curve at half-maximal effect.
SMILES,HTT-AS promoter,HTT prom inh,NTMT1 inhibitor,GALC G270D up
COc1cc(O)c2c(=O)c(O)c(-c3ccc(O)c(O)c3)oc2c1,·,·,25µM*,·
C/C=C/C=C/C(CC(=O)O)Nc1ccc(C=O)cc1 (stereo unspecified),·,·,10%[57.5 µM],·
COC(=O)C1=CO[C@@H](O[C@@H]2O[C@H](CO)[C@@H](O)[C@H](O)[C@H]2O)C2C1CC(O)C2C (stereo partly specified),·,·,7%[29.8 µM],·
Cc1cnc(-c2ccccc2C(C)C)nc1NCc1ccc(-c2nn[nH]n2)cc1,·,·,15%,·
COc1ccccc1Nc1nn2c(=O)c3ccc(C(=O)NCCC4=CCCCC4)cc3nc2s1,-88%,10µM*,-26%,i
Cc1[nH]c(/C=C2\C(=O)Nc3ccc(S(=O)(=O)N(C)c4cccc(Cl)c4)cc32)c(C)c1C(=O)N1CCN(C)CC1,·,·,-15%,·
O=C(NCCc1ccccc1)C(=O)NCC(c1cccnc1)N1CCN(c2ccc(F)cc2)CC1 (stereo unspecified),-49%,14µM*,-4%,i
CC1CC(O)/C=C/C(O)C(O)CC(=O)Cc2c(Cl)c(O)cc(O)c2C(=O)O1 (stereo unspecified),·,·,1%[29.8 µM],·
Cc1cc(NC(=O)c2cc(-c3cccc(Cl)c3)on2)nn1Cc1ccc(Cl)cc1,-41%,1.6µM*,-2%,i
COc1ccc(CNC(=O)C2CCN(C(=O)c3cnn(-c4ccccc4)c3-n3cccc3)CC2)cc1,-44%,?,89µM*,i
CCc1ccc(Nc2nc(N)nc(CSc3nc4ccccc4s3)n2)cc1,-15%,-28%,89µM*,i
CCCNS(=O)(=O)Nc1ncnc(OCCOc2ncc(Br)cn2)c1-c1ccc(Br)cc1,-7%,16%,8.6µM*!,·
O=C(NCc1cccc(F)c1)c1ccc(NC(=O)c2nsc3ccccc23)cc1,?,?,45µM*,i
CC(C)(O)c1ccc2c(c1)C(O)CC1C(C)(C(=O)O)CCCC21C (stereo unspecified),·,·,2%[29.8 µM],·
CC(C)(O)[C@@H]1CC[C@]2(CO)[C@@H](O)CC[C@](C)(O)[C@H]2[C@@H]1O[C@@H]1O[C@H](CO)[C@@H](O)[C@H](O)[C@H]1O,·,·,15%[29.8 µM],·
COc1ccc(-c2nn(-c3ccc(F)cc3)c3c2cnc2cc4c(cc23)OCO4)cc1,-3%,0%,3%,i
CCOC(=O)C1CCN(C(=O)c2ccc3c(c2)sc2nc(-c4ccc(OC)cc4)cn23)CC1,-11%,-21%,89µM*,i
S=c1nc[nH]c2nc[nH]c12,-46%,?,25µM*!,i
C[C@H]1[C@H](O)O[C@@H]2O[C@@]3(C)CC[C@H]4[C@H](C)CC[C@@H]1[C@@]24OO3,·,·,-18%[57.5 µM],·
CN(C)CCCN1c2ccccc2CCc2ccc(Cl)cc21,-16%,?,?,i
Cc1ccccc1C(=O)N1CCc2cc(-c3nc(NC(=O)Cc4ccc5c(c4)OCCO5)sc3C)ccc21,·,·,-2%,·
CNc1oc(-c2cccc(-c3ccccc3)c2)nc1C#N,·,·,-10%[57.5 µM],·
COc1cccc(CNC(=O)Nc2nc(-c3ccncc3)cs2)c1,·,·,-9%[57.5 µM],·
CCOc1cccc(C(=O)Nc2nc3c(s2)CC(C(C)(C)C)CC3)c1 (stereo unspecified),-7%,-5%,?,i
Cc1ccc(-c2ccc(=O)n(CC(=O)NCCc3ccc(O)cc3)n2)cc1,·,·,7%,·
SMILES,HTT-AS promoter,HTT prom inh,NTMT1 inhibitor,GALC G270D up
C[N+](C)(C)CC[N+]1(C)Cc2c(Cl)c(Cl)c(Cl)c(Cl)c2C1,0%,11%,7.9µM*,i
CCC(=O)OCC(=O)C1(OC(=O)CC)C(C)CC2C3CCC4=CC(=O)C=CC4(C)C3(F)C(O)CC21C (stereo unspecified),·,·,6%,·
O=C(NCCn1cc(SCc2ccc(F)cc2)c2ccccc21)c1cccs1,-48%,28µM*,5%,i
Cc1c(-c2ccccc2)c(=O)oc2c(CN3CCN(C)CC3)c(O)ccc12,-17%,-13%,-7%,4.5µM*
COc1ccccc1N1CCN(C(CNC(=O)C(=O)NCCc2ccccc2)c2cccnc2)CC1 (stereo unspecified),-57%,7.1µM*,1%,i
COc1cc(OC)cc(-c2nc(-c3cccc(C)c3)no2)c1,11µM*,61%,-13%,i
Cc1ccccc1NC(=O)Nc1ccc(CN2C(=O)N([C@@H](CC(C)C)C(=O)N[C@@H](CC(=O)O)c3ccccc3)C(=O)C2(C)C)cc1,·,·,-3%[57.5 µM],·
CN1CCC(CNc2ccc3ncc(-c4cccc(OC(F)(F)F)c4)n3n2)CC1,-30%,?,16µM*,·
COc1cc(-c2cn(C)c(=O)c3cnccc23)c(OC)cc1CN(C)C,·,·,6%,·
COc1ccc(C(=O)O)cc1Nc1nc2ccc(C)cc2n2cnnc12,-14%,-10%,71µM*,i
Oc1ccccc1,1%,1%,-14%[57.5 µM],i
O=C(NCc1cccnc1)C(=O)NCC(c1cccnc1)N1CCN(c2ccc(F)cc2)CC1 (stereo unspecified),-15%,?,0%,i
O=C(Nc1ccc(C(=O)N2CCCCC2)cc1)c1nsc2ccccc12,?,-12%,14µM*,i
CCCNc1nc2c(c(=O)n(C)c(=O)n2C)n1CC(O)COc1ccccc1 (stereo unspecified),-12%,-5%,5%,i
CCOc1cc2ncc(C#N)c(Nc3ccc(F)c(Cl)c3)c2cc1NC(=O)C=CCN(C)C,-30%,-6%,3.8µM*,·
COc1nnc(-c2ccc(N3CCCCC3)c(NC(=O)c3ccccc3Cl)c2)c2ccccc12,-87%,11µM*,?,i
CC(C)(CC(=O)NCc1ccc(Cl)cc1Cl)CC1=NS(=O)(=O)c2ccccc2N1,-60%,20µM*,2%,i
O=C(O)Cc1cccc(OCCCN(Cc2cccc(C(F)(F)F)c2Cl)CC(c2ccccc2)c2ccccc2)c1,-12%,-2%,40µM*,·
CCC(C)NC(=O)C1CCN(C(=O)c2cc3sccc3n2Cc2ccc(Cl)cc2)CC1 (stereo unspecified),-54%,8.9µM*,5%,i
O=S(=O)(Nc1ccccc1)c1ccc(O)c2ncccc12,·,·,14%,·
C[C@@H]1CN(Cc2ccccc2)C[C@H]1c1nc2c(cnn2C2CCOCC2)c(=O)[nH]1,·,·,3%[57.5 µM],·
CCc1ccc(OCC(=O)Nc2ncn[nH]2)c(Br)c1,25µM*,54%,-9%,i
O=C([C@@H](Cc1ccc(O[S+](=O)([O-])c2ccccn2)cc1)N[S+](=O)([O-])c1cccc2cccnc12)N1CCN(c2ccccc2)CC1,·,·,3%,·
O=C(Nc1ccc(Br)cc1)c1ccc(F)c(S(=O)(=O)N2CCCc3ccccc32)c1,-45%,2.2µM*,-1%,i
